Calls of active or inactive are those of the source. No rule for the calls is given here.
System: HIV-1 nucleocapsid protein NCp7 (binding to TG oligonucleotide)
Assay: HIV Nucleocapsid (AID 346);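 also: potency is for inhibitors that block NC binding and lower polarization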
Conditions: HIV-1 NC / fluorescein-TGTGTGTG probe, fluorescence polarization
How it was run: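 NCp7 100 nM + fluorescein TG4xF 10 nM; Hepes pH 7.5/250mM NaCl/1uM ZnCl2/0.004% PEG 20000; 1 hr RT; FP, 45 s exposure; oligo-only wells as negative control.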
Potency is read from the fitted curve at half-maximal effect.

Row | SMILES | Potency
1 | CN(C)c1ncnc2ccc(-c3cccc(NS(C)(=O)=O)c3)cc12 | > 20 µM (inactive)
2 | CN(C)C(=O)c1ccc(-c2nc(Nc3ccncc3)c3ccccc3n2)cc1 | > 20 µM (inactive)
3 | COCCn1c(=O)c(-c2ccccc2)nc2cnc(Oc3cccc(Cl)c3)nc21 | > 20 µM (inactive)
4 | CC(=O)NCCNc1ncnc2ccc(-c3ccccc3C(F)(F)F)cc12 | > 20 µM (inactive)
5 | CN(C)c1ccc(-c2nccc(NCc3cccs3)n2)cc1 | > 20 µM (inactive)
6 | Cc1cccc(CNc2ccnc(-c3ccccc3Cl)n2)c1 | > 20 µM (inactive)
7 | COc1cccc(Cn2c(=O)c(-c3cn(C)c4ccccc34)nc3cnc(OC)nc32)c1 | > 20 µM (inactive)
8 | Cc1nc2cnc(Nc3ccccc3)nc2n(C[C@H]2CCCO2)c1=O | > 20 µM (inactive)
9 | COCCn1c(=O)c(-c2ccccc2)nc2cncnc21 | > 20 µM (inactive)
10 | Cn1cc(-c2nc3cnc(N4CCNCC4)nc3n(C3CC3)c2=O)c2ccccc21 | > 20 µM (inactive)
11 | CN(C)c1ccc(-c2nccc(NCCN3CCOCC3)n2)cc1 | > 20 µM (inactive)
12 | Cc1cccc(CNc2ncnc3ccc(-c4ccccc4CN(C)C)cc23)c1 | > 20 µM (inactive)
13 | N#Cc1cccc(-c2ccc3ncnc(NCCN4CCOCC4)c3c2)c1 | > 20 µM (inactive)
14 | Cc1nc2cnc(Nc3ccccc3)nc2n(CCc2ccccc2)c1=O | > 20 µM (inactive)
15 | COc1ccc(-c2nc3cnc(Nc4ccccc4)nc3n(Cc3cccs3)c2=O)cc1 | > 16 µM (inactive)
16 | Cc1noc(C)c1-c1cncnc1NCc1cccnc1 | > 20 µM (inactive)
17 | COc1ccc2[nH]cc(CCNc3ncncc3-c3ccccc3CN(C)C)c2c1 | > 20 µM (inactive)
18 | CN(C)c1ncc2nc(-c3cccc(C#N)c3)c(=O)n(C)c2n1 | > 20 µM (inactive)
19 | COc1ccc(CNc2ncncc2-c2c(C)noc2C)c(OC)c1 | > 20 µM (inactive)
20 | Cn1c(=O)c(-c2cc(F)cc(F)c2)nc2cnc(N3CCOCC3)nc21 | > 20 µM (inactive)
21 | N#CCCn1c(=O)c(CCc2ccccc2)nc2cnc(N3CCOCC3)nc21 | > 20 µM (inactive)
22 | CC(=O)NCCNc1ncnc2ccc(-c3ccccc3C)cc12 | > 20 µM (inactive)
23 | O=C(c1csnn1)N1CCC2(CCN(Cc3nccs3)CC2)CC1 | > 20 µM (inactive)
24 | Cc1noc(C)c1-c1nccc(-n2ccnc2)n1 | > 20 µM (inactive)

Row | SMILES | Potency
25 | O=C(c1cccc(F)c1)N1CCC2(CCCN(c3ccc(-c4ccccc4)cc3)C2)CC1 | > 20 µM (inactive)
26 | COc1ccc(-n2c(=O)c(-c3cccs3)nc3cnc(N4CCN(C)CC4)nc32)cc1 | > 20 µM (inactive)
27 | Cc1ccccc1-c1cncnc1NCCN1CCOCC1 | > 20 µM (inactive)
28 | c1cn(-c2cc(-c3ccc4c(c3)OCO4)ncn2)cn1 | > 20 µM (inactive)
29 | COc1ccccc1CNc1ccnc(-c2ccccc2Cl)n1 | > 20 µM (inactive)
30 | COc1ccc(-c2nc3cnc(Nc4ccccc4)nc3n(CCC#N)c2=O)cc1 | 2.04 µM (active)
31 | COc1ccccc1CNc1cc(-c2cccc(NS(C)(=O)=O)c2)ncn1 | > 20 µM (inactive)
32 | COCC(=O)N1CCC2(CCCN(Cc3ccc(C#N)cc3)C2)CC1 | > 20 µM (inactive)
33 | c1csc(CNc2nc(-c3ccoc3)nc3ccccc23)c1 | > 20 µM (inactive)
34 | CNc1nc(-c2ccccc2OC)nc2ccccc12 | > 20 µM (inactive)
35 | CC(=O)N1CCC[C@@]2(CCN(c3ncccn3)C2)C1 | > 20 µM (inactive)
36 | O=C(c1cc(C(F)(F)F)cc(C(F)(F)F)c1)N1CCC2(CC1)CN(Cc1ccncc1)C2 | > 20 µM (inactive)
37 | O=c1c(-c2cccs2)nc2cncnc2n1Cc1ccccc1 | > 20 µM (inactive)
38 | CS(=O)(=O)N1CCC2(CCN(c3ccccc3)CC2)CC1 | > 20 µM (inactive)
39 | CN(C)c1ccc(-c2cncnc2N(C)Cc2ccco2)cc1 | > 20 µM (inactive)
40 | COc1ccccc1-c1ccc2ncnc(NCc3ccccc3)c2c1 | > 20 µM (inactive)
41 | O=C(c1cnccn1)N1CCC2(CCCN(c3ccc(-c4ccccc4)cc3)C2)CC1 | > 20 µM (inactive)
42 | Cc1cccc(CNc2ncncc2-c2cccc(C#N)c2)c1 | > 20 µM (inactive)
43 | Cc1noc(C)c1C(=O)N1CCC[C@@]2(CCN(c3cccc(-c4ccccc4)c3)C2)C1 | > 20 µM (inactive)
44 | CC(C)NC(=O)N1CCC2(CC1)CCN(C(=O)c1cccn1C)CC2 | > 20 µM (inactive)
45 | N#Cc1cccc(NC(=O)N2CCC3(CC2)CCN(C(=O)c2ccco2)CC3)c1 | > 20 µM (inactive)
46 | O=C(c1ccncc1)N1CCC2(CCCN(c3ccc(-c4ccccc4)cc3)C2)CC1 | > 20 µM (inactive)
47 | N#Cc1ccc(CN2CC3(CCN(C(=O)c4cnccn4)CC3)C2)cc1 | > 20 µM (inactive)
48 | CN(C)c1ccc(-c2cncnc2Nc2ccc(F)cc2)cc1 | > 20 µM (inactive)

Row | SMILES | Potency
49 | O=c1c(-c2ccccc2)nc2cnc(N3CCNCC3)nc2n1-c1ccccc1 | > 20 µM (inactive)
50 | COc1ccc(C(=O)N2CCC3(CCN(C(=O)Nc4cccc(C#N)c4)CC3)CC2)cc1 | > 20 µM (inactive)
51 | COc1ccc(NC(=O)N2CCCC3(CCN(C(=O)c4ccc(OC)cc4)CC3)C2)cc1 | > 20 µM (inactive)
52 | COCCn1c(=O)c(C)nc2cnc(N3CCN(C)CC3)nc21 | > 20 µM (inactive)
53 | COc1ccc(NC(=O)N2CCC3(CC2)CCN(C(=O)c2ccco2)CC3)cc1 | > 20 µM (inactive)
54 | COc1ccc2[nH]cc(CCNc3cc(-c4ccc(C(=O)N(C)C)cc4)ncn3)c2c1 | > 20 µM (inactive)
55 | CN(C)c1ncnc2ccc(-c3ccc4c(c3)OCO4)cc12 | > 20 µM (inactive)
56 | CC(=O)N1CCC[C@@]2(CCN(Cc3cc(C(F)(F)F)cc(C(F)(F)F)c3)C2)C1 | > 20 µM (inactive)
57 | COc1ccccc1CNc1cc(-c2c(C)noc2C)ncn1 | > 20 µM (inactive)
58 | CN1CCN(c2ncc3ncc(=O)n(Cc4cccs4)c3n2)CC1 | > 20 µM (inactive)
59 | COc1ccc(Oc2ncc3nc(-c4ccc(F)cc4)c(=O)n(C4CC4)c3n2)cc1 | > 20 µM (inactive)
60 | CC(C)NC(=O)N1CC[C@@]2(CCCN(C(=O)Oc3ccccc3)C2)C1 | > 20 µM (inactive)
61 | COc1cccc(-c2nccc(-n3ccnc3)n2)c1 | > 20 µM (inactive)
62 | COc1ccccc1-c1cncnc1NCCc1cnc[nH]1 | > 20 µM (inactive)
63 | COc1cccc(-c2nc(NCc3ccc(OC)cc3OC)c3ccccc3n2)c1 | > 20 µM (inactive)
64 | N#Cc1cccc(NC(=O)N2CC3(CCN(C(=O)c4cc(C(F)(F)F)cc(C(F)(F)F)c4)CC3)C2)c1 | > 20 µM (inactive)
65 | O=C(c1cnccn1)N1CCC2(CCCN(Cc3ccncc3)C2)CC1 | > 20 µM (inactive)
66 | O=C(c1cc(C(F)(F)F)cc(C(F)(F)F)c1)N1CCC[C@@]2(CCN(c3ncccn3)C2)C1 | > 20 µM (inactive)
67 | O=C(c1ccncc1)N1CCC2(CC1)CCN(c1ccncc1)CC2 | > 20 µM (inactive)
68 | COc1ccc(-n2c(=O)c(C)nc3cnc(Oc4cccc(Cl)c4)nc32)cc1 | > 20 µM (inactive)
69 | Cc1nc2cnc(N3CCOCC3)nc2n(Cc2cccs2)c1=O | > 20 µM (inactive)
70 | COCC(=O)N1CCC2(CC1)CCN(c1ccccn1)CC2 | > 20 µM (inactive)
71 | COc1ccc(NC(=O)N2CC[C@@]3(CCCN(C(=O)c4cccc(F)c4)C3)C2)cc1 | > 20 µM (inactive)
72 | CC(C)CN1CCC2(CC1)CCN(C(=O)c1ccco1)CC2 | > 20 µM (inactive)

Row | SMILES | Potency
73 | Cc1cnc(CNc2nc(-c3ccoc3)nc3ccccc23)cn1 | > 20 µM (inactive)
74 | COc1ccc2[nH]cc(CCNc3ccnc(-c4ccoc4)n3)c2c1 | > 20 µM (inactive)
75 | c1ccc(C(c2ccccc2)N2CC3(CCNCC3)C2)cc1 | > 20 µM (inactive)
76 | CCNc1ncc2nc(-c3cc(F)cc(F)c3)c(=O)n(C)c2n1 | > 20 µM (inactive)
77 | COCC(=O)N1CCC2(CCCN(c3ccc(-c4ccccc4)cc3)C2)CC1 | > 20 µM (inactive)
78 | CC(=O)NCCNc1nc(-c2ccccc2Cl)nc2ccccc12 | > 20 µM (inactive)
79 | O=C(c1cnccn1)N1CCC2(CCCN(c3ncccn3)C2)CC1 | > 20 µM (inactive)
80 | COc1ccc(-c2nc3cnc(OC)nc3n(CCC#N)c2=O)cc1 | > 20 µM (inactive)
81 | O=C(c1ccncc1)N1CCC2(CCCN(c3cccc(-c4ccccc4)c3)C2)CC1 | > 20 µM (inactive)
82 | O=c1c(-c2ccccc2)nc2cncnc2n1C1CC1 | > 20 µM (inactive)
83 | CN1CCN(c2ncnc3ccc(-c4cccc(NS(C)(=O)=O)c4)cc23)CC1 | > 20 µM (inactive)
84 | COc1ccc2[nH]cc(CCNc3cc(-c4ccccc4OC)ncn3)c2c1 | > 20 µM (inactive)
85 | COc1ccc(C(=O)N2CCC3(CCCN(C(=O)Nc4cccc(C#N)c4)C3)CC2)cc1 | > 20 µM (inactive)
86 | COCCn1c(=O)c(C)nc2cnc(Oc3ccc(OC)cc3)nc21 | > 20 µM (inactive)
87 | CN1CCN(c2ncc3ncc(=O)n(Cc4ccc(F)cc4)c3n2)CC1 | > 20 µM (inactive)
88 | O=C(Oc1ccccc1)N1CCC2(CCCN(c3cccc(-c4ccccc4)c3)C2)CC1 | > 20 µM (inactive)
89 | c1ccc(-c2ccc(N3CCCC4(CCNCC4)C3)cc2)cc1 | > 20 µM (inactive)
90 | Cc1cnc(CNc2nc(-c3ccc(N(C)C)cc3)nc3ccccc23)cn1 | > 20 µM (inactive)
91 | COc1ccc(-c2nc3cnc(Nc4cccc(OC)c4)nc3n(C[C@H]3CCCO3)c2=O)cc1 | 14.4 µM (inactive)
92 | Cc1noc(C)c1-c1nc(NCc2cccnc2)c2ccccc2n1 | > 20 µM (inactive)
93 | COc1ccc(C(=O)N2CCC3(CCCN(C)C3)CC2)cc1 | > 20 µM (inactive)
94 | O=c1c(-c2ccccc2)nc2cnc(N3CCOCC3)nc2n1Cc1ccc(F)cc1 | > 20 µM (inactive)
95 | CS(=O)(=O)N1CCC[C@@]2(CCN(C(=O)Nc3cccc(C#N)c3)C2)C1 | > 20 µM (inactive)
96 | O=c1c(-c2ccccc2)nc2cncnc2n1Cc1ccccc1 | > 20 µM (inactive)

Row | SMILES | Potency
97 | Cc1noc(C)c1-c1nc(NCc2cccs2)c2ccccc2n1 | > 20 µM (inactive)
98 | Fc1ccc(Nc2ncncc2-c2ccoc2)cc1 | > 20 µM (inactive)
99 | Fc1ccc(Nc2ccnc(-c3ccc4c(c3)OCO4)n2)cc1 | > 20 µM (inactive)
100 | CC(=O)N1CCC2(CC1)CCN(c1cccc(-c3ccccc3)c1)CC2 | > 20 µM (inactive)
101 | COc1ccc(CNc2ncnc3ccc(-c4ccc(C(=O)N(C)C)cc4)cc23)c(OC)c1 | > 20 µM (inactive)
102 | CN(C)c1ncc2nc(-c3ccc(F)cc3)c(=O)n(Cc3cccs3)c2n1 | > 20 µM (inactive)
103 | O=c1c(-c2cccc(F)c2)nc2cncnc2n1Cc1ccccc1Cl | > 20 µM (inactive)
104 | COc1ccc(CNc2ncnc3ccc(-c4cccc(NS(C)(=O)=O)c4)cc23)c(OC)c1 | > 20 µM (inactive)
105 | O=C(c1cnccn1)N1CCC2(CCN(Cc3cc(C(F)(F)F)cc(C(F)(F)F)c3)CC2)CC1 | > 20 µM (inactive)
106 | O=C(Nc1cccc(F)c1)N1CC[C@@]2(CCCNC2)C1 | > 20 µM (inactive)
107 | O=C(Nc1cccc(F)c1)N1CC2(CCN(C(=O)c3cc(C(F)(F)F)cc(C(F)(F)F)c3)CC2)C1 | > 4 µM (inactive)
108 | CN(Cc1ccco1)c1ncncc1-c1ccc2c(c1)OCO2 | > 20 µM (inactive)
109 | COCCn1c(=O)c(-c2ccc(F)cc2)nc2cnc(Oc3ccccc3)nc21 | > 20 µM (inactive)
110 | COc1ccccc1CNc1cc(-c2cccnc2)ncn1 | > 20 µM (inactive)
111 | CC(=O)N1CCC[C@@]2(CCN(C(=O)Nc3cccc(C#N)c3)C2)C1 | > 20 µM (inactive)
112 | O=c1c(CCc2ccccc2)nc2cncnc2n1Cc1ccc(F)cc1 | > 20 µM (inactive)
113 | CC(C)CN1CCC2(CC1)CCN(C(=O)c1csnn1)CC2 | > 20 µM (inactive)
114 | Cn1cccc1C(=O)N1CCC2(CC1)CCN(c1ccncc1)CC2 | > 20 µM (inactive)
115 | CN1CCN(c2ccnc(-c3cccc(NS(C)(=O)=O)c3)n2)CC1 | > 20 µM (inactive)
116 | COc1ccccc1CNc1cc(-c2cccc(C#N)c2)ncn1 | > 20 µM (inactive)
117 | O=C(c1cccc(F)c1)N1CCC2(CCN(Cc3nccs3)CC2)CC1 | > 20 µM (inactive)
118 | COc1ccc(-c2nc3cnc(OC)nc3n(-c3ccc(OC)cc3)c2=O)cc1 | > 20 µM (inactive)
119 | COc1ccccc1-c1cncnc1NCc1ccccc1 | > 20 µM (inactive)
120 | c1nc(N2CCNCC2)c2cc(-c3ccc4c(c3)OCO4)ccc2n1 | > 20 µM (inactive)
